DAX1 StAR inh – inhibitors of DAX1 repression of SF-1 activated StAR promoter; HEK293T StAR-luciferase reporter, SF-1/DAX-1 repression relief; inhibition, % at 6.8 µM; AID 652010; hit rate 1.1% among 370,000;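 active = inhibition above the mean over all tested compounds plus 3 SD, cut at about 3.6% in these data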;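 note: 0% = DAX-1 cells with DMSO and 100% = cells lacking DAX-1 with DMSO; higher inhibition means more luminescence from relief of DAX-1 repression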
hgDAF-12 ag – activates the H. glycines DAF-12 receptor ligand-binding domain; HEK293 GAL4-hgDAF12 UAS-luciferase reporter, agonist luminescence; normalized to butyrate control; activation, % at 6.8 µM; hit rate 1.8% among 370,000;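 active = activation above a cutoff set at the mean of all screened compounds plus 3 SD, cut at about 10% in these data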;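 note: 0% = DMSO wells and 100% = sodium butyrate wells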
hcDAF12 agonist – activators of H. contortus DAF-12 nuclear receptor | HEK293 hcDAF-12 lit1-tk-luc reporter, luminescence; 0% DMSO, 100% Δ7-dafachronic acid | AID 652067 | activation, % at 6.8 µM | hit rate 1.4% among 370,000;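 active = activation above the mean of all tested compounds plus 3 SD, cut at about 5.5% in these data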;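 note: 100% = response to 3 µM Δ7-dafachronic acid high control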
ssDAF12 agonist – activators of S. stercoralis DAF-12 nuclear receptor | HEK293 ssDAF-12/GRIP1 lit1-tk-luc reporter, luminescence; % of 3 µM dafachronic acid response | activation, % at 6.8 µM | hit rate 1% among 370,000 | AID 652126;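 active = activation above the mean over all tested compounds plus 3 SD, cut at about 0.9% in these data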;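 note: 0% = DMSO-only wells and 100% = 3 µM delta7-dafachronic acid wells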
SMARCA2 activ – activators of SMARCA2 function; MG213 cells, MMTV-luciferase reporter, dexamethasone, overnight; hit rate 1% among 370,000; AID 652017; activation, % at 9.1 µM; in the data active = activation above about 7.8%;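 note: 0% = vehicle wells and 100% = reference activator wells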
LXRb hcDAF ctr – counter-screen for hcDAF-12 agonists: agonists of human LXR-beta; activation, % at 6.8 µM; HEK293 Gal4-LXR tk-luc reporter, luminescence, 24 h; normalized: DMSO 0%, positive control 100%; 3,400 tested, under 10 active; shares compounds with hcDAF12 agonist;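 active = mean percent activation of the reporter above a cutoff set as the average over tested compounds plus their standard deviation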
Target sequence (P55055 whole entry, looked up, the tested form may be a part): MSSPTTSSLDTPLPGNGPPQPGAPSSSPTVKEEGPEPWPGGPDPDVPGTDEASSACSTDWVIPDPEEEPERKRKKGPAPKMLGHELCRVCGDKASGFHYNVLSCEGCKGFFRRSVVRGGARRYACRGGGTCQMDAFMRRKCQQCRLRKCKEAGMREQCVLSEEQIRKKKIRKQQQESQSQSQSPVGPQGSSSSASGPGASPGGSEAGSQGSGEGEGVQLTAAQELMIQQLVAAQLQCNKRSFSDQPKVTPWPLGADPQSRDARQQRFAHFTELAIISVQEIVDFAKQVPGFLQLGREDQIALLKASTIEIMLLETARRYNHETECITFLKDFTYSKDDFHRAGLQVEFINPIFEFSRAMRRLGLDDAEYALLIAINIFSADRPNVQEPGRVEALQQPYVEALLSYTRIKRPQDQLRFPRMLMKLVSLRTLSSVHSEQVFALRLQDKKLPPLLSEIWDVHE
hcDAF12 conf – hcDAF-12 agonism, confirmation assay; shares compounds with hcDAF12 agonist; HEK293 hcDAF-12 lit1-tk-luc reporter, luminescence; % of Δ7-dafachronic acid response; activation, % at 6.8 µM; hit rate 61% among 3,400;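 active = mean activation across triplicate tests above the threshold derived from the earlier primary screen, cut at about 5.5% in these data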;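 note: 0% = DMSO only wells and 100% = 3 µM Δ7-dafachronic acid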
hgDAF12 conf – hgDAF-12 agonism, confirmation assay | activation, % at 6.8 µM | shares compounds with hgDAF-12 ag | AID 743050 | hit rate 80% among 3,300 | HEK293 GAL4-hgDAF12 luciferase reporter, agonist mode; percent of butyrate response;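 active = mean activation over triplicate wells above the hit cutoff derived from the earlier primary screen, cut at about 11% in these data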;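 note: 0% = DMSO low control and 100% = 2 mM sodium butyrate high control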
LXR ag 2 – LXR-beta agonism as DAF-12 counter-screen; shares compounds with hgDAF-12 ag; HEK293 Gal4-LXR luciferase reporter, 24 h; activation, % at 6.8 µM; 3,300 tested, under 10 active; AID 743051;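 active = mean activation of the triplicate above a set limit carried over from the primary screen, none filed active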
* hit, by the source's call. Only some compounds are listed: those with a hit (about 4.2% of all), similar ones and a draw of the others.

`CC(=O)c1ccc(Nc2nc(C)cc(C)n2)cc1` gave DAX1 StAR inh 1, hgDAF-12 ag 6, hcDAF12 agonist 1, ssDAF12 agonist -1 and SMARCA2 activ 7.
For O=C(O)/C=C/c1ccc(O)c(O)c1 the results were DAX1 StAR inh 1, hgDAF-12 ag 1, hcDAF12 agonist 0, ssDAF12 agonist -1 and SMARCA2 activ -4.
For CN(C)C=Nc1ccc2nc3c(cc2c1)[nH]c1ccccc13 the results were DAX1 StAR inh 2, hgDAF-12 ag 17*, hcDAF12 agonist 18*, ssDAF12 agonist 1.9*, SMARCA2 activ 8, LXRb hcDAF ctr 1, hcDAF12 conf 13*, hgDAF12 conf 19* and LXR ag 2 1.
`O=C(Nc1ccc2c(c1)OCCO2)c1ccc(Br)cc1` gave DAX1 StAR inh 2, hgDAF-12 ag 15*, hcDAF12 agonist 8.3*, ssDAF12 agonist 0, SMARCA2 activ 2, LXRb hcDAF ctr 2, hcDAF12 conf 7.2*, hgDAF12 conf 14* and LXR ag 2 1.
`O=C(NN=C1CCCC1)c1cccs1` gave DAX1 StAR inh 4.4*, hgDAF-12 ag 22*, hcDAF12 agonist 7.0*, ssDAF12 agonist 1, SMARCA2 activ 3, LXRb hcDAF ctr 0, hcDAF12 conf 1, hgDAF12 conf 4 and LXR ag 2 0.
For COc1ccccc1NC(CC(=O)c1ccccc1)C(=O)OCC(=O)c1ccc(C)cc1 (stereo unspecified) the results were DAX1 StAR inh 3, hgDAF-12 ag 14*, hcDAF12 agonist 8.5*, ssDAF12 agonist 0, SMARCA2 activ 3, LXRb hcDAF ctr 2, hcDAF12 conf 15*, hgDAF12 conf 16* and LXR ag 2 1.
`O=C(c1ccccc1)n1c(=S)nc2ccccn21` gave DAX1 StAR inh 3, hgDAF-12 ag 16*, hcDAF12 agonist 15*, ssDAF12 agonist 1.1*, SMARCA2 activ 6, LXRb hcDAF ctr 2, hcDAF12 conf 14*, hgDAF12 conf 17* and LXR ag 2 1.
For COC(=O)c1ccc(C(=O)OC)c(NC(=S)N2CCN(c3ccccc3)CC2)c1 the results were DAX1 StAR inh 0, hgDAF-12 ag 2, hcDAF12 agonist -1, ssDAF12 agonist -1 and SMARCA2 activ -2.
`N#CC(=C1CCCC1)c1nc(-c2ccccc2)cs1` gave DAX1 StAR inh 2, hgDAF-12 ag 17*, hcDAF12 agonist 7.5*, ssDAF12 agonist 1.7*, SMARCA2 activ 6, LXRb hcDAF ctr 1, hcDAF12 conf 6.0*, hgDAF12 conf 21* and LXR ag 2 1.
`O=C(COc1ccc2ccccc2c1Br)Nc1ccncc1` gave DAX1 StAR inh -3, hgDAF-12 ag -2, hcDAF12 agonist -3, ssDAF12 agonist -1 and SMARCA2 activ -4.
Cc1ccc(-c2cn(-c3ccccc3)c(SCC(=O)NC3CCS(=O)(=O)C3)n2)cc1C (stereo unspecified) was read as DAX1 StAR inh 2, hgDAF-12 ag 17*, hcDAF12 agonist 8.4*, ssDAF12 agonist 0, SMARCA2 activ 5, LXRb hcDAF ctr 1, hcDAF12 conf 4, hgDAF12 conf 7 and LXR ag 2 1.
For O=S1(=O)N[C@H](Cc2ccccc2)COc2cccc(N3CCC[C@H]3CO)c21 the results were DAX1 StAR inh 0, hgDAF-12 ag 0, hcDAF12 agonist 0, ssDAF12 agonist -1 and SMARCA2 activ -3.
Screening Cc1cccc(Cc2nnc(CCC(=O)N3CCCCC3c3nccs3)o2)c1 (stereo unspecified) returned DAX1 StAR inh 0, hgDAF-12 ag -1, hcDAF12 agonist -1, ssDAF12 agonist -1 and SMARCA2 activ -7.
For Cc1ccc(NC(=O)c2ccc3c(c2)OCO3)cc1Cl the results were DAX1 StAR inh 3, hgDAF-12 ag 17*, hcDAF12 agonist 8.0*, ssDAF12 agonist 1.7*, SMARCA2 activ 6, LXRb hcDAF ctr 1, hcDAF12 conf 5, hgDAF12 conf 18* and LXR ag 2 1.
Screening O=C1c2ccccc2C(=O)N1CCOc1ccccc1 returned DAX1 StAR inh 3, hgDAF-12 ag 14*, hcDAF12 agonist 6.9*, ssDAF12 agonist 1.2*, SMARCA2 activ 6, LXRb hcDAF ctr 1, hcDAF12 conf 8.8*, hgDAF12 conf 17* and LXR ag 2 0.
Screening Cc1csc(SCC(=O)Nc2nccs2)n1 returned DAX1 StAR inh 1, hgDAF-12 ag 1, hcDAF12 agonist 1, ssDAF12 agonist 0 and SMARCA2 activ -1.
`Nc1c(-c2cccs2)cnc2c(-c3ccc(F)cc3)cnn12` gave DAX1 StAR inh 3, hgDAF-12 ag 16*, hcDAF12 agonist 9.0*, ssDAF12 agonist 1.0*, SMARCA2 activ 4, LXRb hcDAF ctr 2, hcDAF12 conf 6.6*, hgDAF12 conf 25* and LXR ag 2 1.
Screening CCOC(=O)C1(C)CCN1C(=O)c1cc(-c2ccc(Cl)cc2)oc1C (stereo unspecified) returned DAX1 StAR inh -3, hgDAF-12 ag 4, hcDAF12 agonist -2, ssDAF12 agonist -2 and SMARCA2 activ 2.
Screening O=c1[nH]cnc2c1ncn2Cc1ccc([N+](=O)[O-])cc1 returned DAX1 StAR inh -1, hgDAF-12 ag -1, hcDAF12 agonist -3, ssDAF12 agonist -1 and SMARCA2 activ 0.
Cc1cc(C)n2nc(CNS(=O)(=O)c3ccc(C(C)(C)C)cc3)nc2n1 was read as DAX1 StAR inh 0, hgDAF-12 ag 0, hcDAF12 agonist 2, ssDAF12 agonist -1 and SMARCA2 activ 1.
`C[C@H](O)[C@@H]1CN2CCc3c([nH]c4c(-c5ccccc5)cccc34)[C@@H]2C[C@@H]1N(C)C(=O)c1ccco1` gave DAX1 StAR inh -1, hgDAF-12 ag -3, hcDAF12 agonist -3, ssDAF12 agonist -1 and SMARCA2 activ 1.
`Cc1ccccc1C(=O)Nn1cnc2ccccc2c1=O` gave DAX1 StAR inh 1, hgDAF-12 ag 15*, hcDAF12 agonist 9.8*, ssDAF12 agonist 1.7*, SMARCA2 activ 4, LXRb hcDAF ctr 0, hcDAF12 conf 8.6*, hgDAF12 conf 8 and LXR ag 2 0.

Screening results from PubChem BioAssay.
